ssDAF12 agonist: activates DAF-12 receptor from parasite S. stercoralis. HEK293 ssDAF-12/GRIP1 lit1-tk-luc reporter, luminescence; % of 3 µM dafachronic acid response. activation, % at 6.8 µM. 370,000 compounds, 1% hits. AID 652126;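 active = activation above the mean over all tested compounds plus 3 SD, cut at about 0.9% in these data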
hgDAF-12 ag: agonists of H. glycines DAF-12 nuclear receptor | HEK293 GAL4-hgDAF12 UAS-luciferase reporter, agonist luminescence; normalized to butyrate control | activation, % at 6.8 µM | 370,000 compounds, 1.8% hits | AID 687014;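 active = activation above a cutoff set at the mean of all screened compounds plus 3 SD, cut at about 10% in these data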
PolyA inh: inhibitors of polyadenylation in S. cerevisiae. S. cerevisiae SKY197-pL101 polyadenylation reporter, beta-gal luminescence; efflux-impaired pdr1/pdr3 knockout yeast; score 100 = 6 SD above DMSO. activity score, % at 12 µM. 300,000 compounds, 0.02% hits. AID 1875;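 active = lowest replicate activity score at least 50, where 100 means six control SD above control mean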;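 note: yeast exposed to compound for 9 h at 30 °C; higher score means more reporter readthrough which indicates perturbed polyadenylation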
DAX1 inh-1: DAX1 (NR0B1) inhibition, primary screen. HEK293T StAR-luciferase reporter, SF-1/DAX-1 repression relief. inhibition, % at 6.8 µM. 370,000 compounds, 1.1% hits. AID 652010;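 active = inhibition above the mean over all tested compounds plus 3 SD, cut at about 3.6% in these data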;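 note: higher inhibition means more luminescence from relief of DAX-1 repression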
hcDAF-12 act: H. contortus DAF-12 activation, primary screen. HEK293 hcDAF-12 lit1-tk-luc reporter, luminescence; 0% DMSO, 100% Δ7-dafachronic acid. activation, % at 6.8 µM. 370,000 compounds, 1.4% hits;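 active = activation above the mean of all tested compounds plus 3 SD, cut at about 5.5% in these data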
DAX1 inh-2: NR0B1 (DAX1) inhibition. P51843. HEK293 Gal4-DAX1 luciferase reporter, luminescence. inhibition, % at 6.75 µM. 340,000 compounds, 0.99% hits;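 active = inhibition above the mean over all tested compounds plus 3 SD, cut at about 4.2% in these data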;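 note: inhibition shows as a rise in luminescence from relieved DAX1 repression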
Target sequence (P51843 207-470 limits assumed): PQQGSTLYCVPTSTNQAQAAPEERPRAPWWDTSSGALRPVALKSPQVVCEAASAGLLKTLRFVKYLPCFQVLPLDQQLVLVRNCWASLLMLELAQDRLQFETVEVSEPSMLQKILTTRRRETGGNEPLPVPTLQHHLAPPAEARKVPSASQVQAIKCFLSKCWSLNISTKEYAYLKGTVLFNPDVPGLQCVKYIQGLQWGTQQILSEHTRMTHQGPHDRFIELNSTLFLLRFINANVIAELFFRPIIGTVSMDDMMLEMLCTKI
DAX1 inh confirm: confirmation of human DAX1 (NR0B1) inhibitors; shares compounds with DAX1 inh-1; HEK293T StAR-promoter luciferase reporter, SF-1/DAX-1 repression; inhibition, % at 6.8 µM; 2,400 compounds, 87% hits;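 active = inhibition above the average of every tested compound plus 3 SD, cut at about 3.8% in these data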;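 note: active compounds raise luminescence by relieving repression of the StAR reporter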
Target sequence (P51843 whole entry, looked up): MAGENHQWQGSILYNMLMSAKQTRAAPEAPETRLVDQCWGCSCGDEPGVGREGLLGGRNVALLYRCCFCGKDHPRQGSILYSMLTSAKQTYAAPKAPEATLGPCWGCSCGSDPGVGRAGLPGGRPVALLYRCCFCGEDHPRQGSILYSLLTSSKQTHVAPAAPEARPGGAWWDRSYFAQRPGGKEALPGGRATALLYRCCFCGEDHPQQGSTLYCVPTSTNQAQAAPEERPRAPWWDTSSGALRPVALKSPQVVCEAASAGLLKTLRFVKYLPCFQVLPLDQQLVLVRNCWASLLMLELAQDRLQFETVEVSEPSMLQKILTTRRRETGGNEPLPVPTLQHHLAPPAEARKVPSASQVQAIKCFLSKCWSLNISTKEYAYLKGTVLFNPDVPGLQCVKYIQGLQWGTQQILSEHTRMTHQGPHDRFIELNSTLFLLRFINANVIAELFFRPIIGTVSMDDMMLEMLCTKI
SF1 AF2mut Luc: counter-screen for DAX1 inhibitors: nonselective inhibitors with SF-1 AF2 mutant. shares compounds with DAX1 inh-1. HEK293 StAR-luciferase, luminescence. inhibition, % at 6.8 µM. 2,400 compounds, 78% hits. AID 652136;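 active = inhibition above the mean of all tested compounds plus 3 SD, cut at about 3% in these data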
LXR ag: activates human LXR-beta, counter-screen for hcDAF-12 agonists | activation, % at 6.8 µM | 3,400 tested, under 10 active | AID 743027 | shares compounds with hcDAF-12 act | HEK293 Gal4-LXR tk-luc reporter, luminescence, 24 h; normalized: DMSO 0%, positive control 100%;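 active = mean percent activation of the reporter above a cutoff set as the average over tested compounds plus their standard deviation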
hcDAF12 ag: confirmation of H. contortus DAF-12 agonists | shares compounds with hcDAF-12 act | HEK293 hcDAF-12 lit1-tk-luc reporter, luminescence; % of Δ7-dafachronic acid response | activation, % at 6.8 µM | 3,400 compounds, 61% hits | AID 743032;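 active = mean activation across triplicate tests above the threshold derived from the earlier primary screen, cut at about 5.5% in these data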
hgDAF12 conf: confirmation of H. glycines DAF-12 agonists; shares compounds with hgDAF-12 ag; HEK293 GAL4-hgDAF12 luciferase reporter, agonist mode; percent of butyrate response; 3,300 compounds, 80% hits; activation, % at 6.8 µM;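 active = mean activation over triplicate wells above the hit cutoff derived from the earlier primary screen, cut at about 11% in these data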
LXR ag 2: activates human LXR-beta, counter-screen for DAF-12 agonists; shares compounds with hgDAF-12 ag; HEK293 Gal4-LXR luciferase reporter, 24 h; activation, % at 6.8 µM; 3,300 tested, under 10 active; AID 743051;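 active = mean activation of the triplicate above a set limit carried over from the primary screen, none filed active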
A number is an active result. Rows were chosen to be rich in hits. Some 4.1% of all compounds tested hit in one or more screens of this group.

For O=C(NCCc1ccccc1)OCc1cn(-c2cccc(Cl)c2)nn1 the results were ssDAF12 agonist inactive, hgDAF-12 ag inactive, DAX1 inh-1 inactive and hcDAF-12 act inactive.
`CC(=O)N/N=C\c1cccc(OC/C=C/c2ccccc2)c1` gave ssDAF12 agonist inactive, hgDAF-12 ag 13.7, DAX1 inh-1 10.2, hcDAF-12 act inactive, DAX1 inh-2 inactive, DAX1 inh confirm 8.9, SF1 AF2mut Luc 5.2, hgDAF12 conf 15.8 and LXR ag 2 inactive.
COC(=O)c1cc2c(c3c4cc(OC)ccc4n(S(=O)(=O)c4ccc(F)cc4)c13)C(=O)N(Cc1ccccc1)C2 was read as ssDAF12 agonist inactive, hgDAF-12 ag inactive, DAX1 inh-1 inactive and hcDAF-12 act inactive.
Brc1ccc(-c2nc(-c3ccncc3)no2)o1 was read as ssDAF12 agonist inactive, hgDAF-12 ag inactive, PolyA inh inactive, DAX1 inh-1 inactive, hcDAF-12 act inactive and DAX1 inh-2 inactive.
COc1ccc(C(=O)NCC2CCN(C(=O)C(=O)c3cc4ccccc4o3)CC2)cc1 was read as ssDAF12 agonist inactive, hgDAF-12 ag inactive, DAX1 inh-1 inactive and hcDAF-12 act inactive.
For CCOC(=O)CSc1nc2ccc(C)cc2cc1C#N the results were ssDAF12 agonist inactive, hgDAF-12 ag 14.3, PolyA inh inactive, DAX1 inh-1 5.6, hcDAF-12 act 8.9, DAX1 inh-2 inactive, DAX1 inh confirm 13.1, SF1 AF2mut Luc 10.0, LXR ag inactive, hcDAF12 ag inactive, hgDAF12 conf 20.1 and LXR ag 2 inactive.
Cc1ccc(-c2noc(CCCC(=O)NC3CCCCC3)n2)cc1 was read as ssDAF12 agonist inactive, hgDAF-12 ag inactive, PolyA inh inactive, DAX1 inh-1 inactive, hcDAF-12 act inactive and DAX1 inh-2 inactive.
For CCOC(=O)CSc1nc2cc(OC)ccc2cc1C#N the results were ssDAF12 agonist inactive, hgDAF-12 ag 13.4, PolyA inh inactive, DAX1 inh-1 4.8, hcDAF-12 act 7.2, DAX1 inh-2 inactive, DAX1 inh confirm 14.9, SF1 AF2mut Luc 8.1, LXR ag inactive, hcDAF12 ag inactive, hgDAF12 conf 20.0 and LXR ag 2 inactive.
O=C(NC(=S)Nc1ncccn1)c1ccc(Cl)cc1Cl was read as ssDAF12 agonist inactive, hgDAF-12 ag 16, PolyA inh inactive, DAX1 inh-1 6.7, hcDAF-12 act inactive, DAX1 inh-2 5.1, DAX1 inh confirm 14, SF1 AF2mut Luc 9.8, hgDAF12 conf 14 and LXR ag 2 inactive.
Screening CCN(CC)C(=O)CC[C@H]1CC[C@]2(CCCN(Cc3nccn3C)C2)O1 returned ssDAF12 agonist inactive, hgDAF-12 ag inactive, DAX1 inh-1 inactive and hcDAF-12 act inactive.
Screening COCc1[nH]nc2c1C(c1ccc(C)cc1)N(Cc1ccccc1)C2=O (centres undefined) returned ssDAF12 agonist inactive, hgDAF-12 ag inactive, DAX1 inh-1 inactive and hcDAF-12 act inactive.
For Fc1ccc(OCc2nc(-c3ccc(Br)o3)no2)c(F)c1 the results were ssDAF12 agonist inactive, hgDAF-12 ag inactive, PolyA inh inactive, DAX1 inh-1 inactive, hcDAF-12 act inactive and DAX1 inh-2 inactive.
`COC(=O)c1ccc(-c2nc3ccccc3[nH]2)cc1` gave ssDAF12 agonist inactive, hgDAF-12 ag 14.9, PolyA inh inactive, DAX1 inh-1 5.3, hcDAF-12 act inactive, DAX1 inh-2 inactive, DAX1 inh confirm 18.2, SF1 AF2mut Luc 9.4, hgDAF12 conf 12.7 and LXR ag 2 inactive.
`Cc1ccc(/C=N/Nc2ccc(C(=O)O)cc2)o1` gave ssDAF12 agonist inactive, hgDAF-12 ag 16, PolyA inh inactive, DAX1 inh-1 4.6, hcDAF-12 act 6.3, DAX1 inh-2 inactive, DAX1 inh confirm 8.4, SF1 AF2mut Luc 6.6, hgDAF12 conf 13 and LXR ag 2 inactive.
O=C(CSc1nnc(Cc2cccs2)n1-c1ccc(Cl)cc1)NCc1ccc2c(c1)OCO2 was read as ssDAF12 agonist inactive, hgDAF-12 ag inactive, PolyA inh inactive, DAX1 inh-1 inactive, hcDAF-12 act inactive and DAX1 inh-2 inactive.
For O=C(O)c1ccc(N/N=C/c2cc3ccccc3nc2Cl)cc1 the results were ssDAF12 agonist inactive, hgDAF-12 ag 17, PolyA inh inactive, DAX1 inh-1 5.4, hcDAF-12 act 5.6, DAX1 inh-2 4.3, DAX1 inh confirm 14, SF1 AF2mut Luc 5.7, hgDAF12 conf 12 and LXR ag 2 inactive.
CC(C)Cc1ccc(-c2cc3nc(NCCCn4ccnc4)ccn3n2)cc1 was read as ssDAF12 agonist inactive, hgDAF-12 ag 15, DAX1 inh-1 5.5, hcDAF-12 act 6.1, DAX1 inh confirm 7.6, SF1 AF2mut Luc 5.1, hgDAF12 conf 11 and LXR ag 2 inactive.
For O=C(NCc1ccc(F)cc1F)[C@@H]1CCCN1C(=O)[C@@H]1CCCN1C(=O)c1ccc(Cl)cc1 the results were ssDAF12 agonist inactive, hgDAF-12 ag inactive, DAX1 inh-1 inactive and hcDAF-12 act inactive.
Screening O=C(c1cnn(-c2ccccc2)c1)c1ccccc1O returned ssDAF12 agonist inactive, hgDAF-12 ag 23, PolyA inh inactive, DAX1 inh-1 6.1, hcDAF-12 act 7.9, DAX1 inh-2 inactive, DAX1 inh confirm 13, SF1 AF2mut Luc 7.9, LXR ag inactive, hcDAF12 ag 7.1, hgDAF12 conf 20 and LXR ag 2 inactive.
Screening CN(Cc1ccccc1)C(=O)OCc1cn(Cc2ccccc2Cl)nn1 returned ssDAF12 agonist inactive, hgDAF-12 ag inactive, DAX1 inh-1 inactive and hcDAF-12 act inactive.

Assay outcomes (PubChem)
